The record followed here is PubChem BioAssay (Tox21).

Unmarked numbers belong to inactive results. Records with an inconclusive call do not appear. Activity calls are given as the source filed them. Unless noted, the call rests on the fitted dose curve. Bridge positions count the residues as written; N and C are the ends. Square brackets hold non-standard residues; d marks the D form. Peptide text beside a SMILES is read from it. hArg = N=C(N)NCCCC[C@H](N)C(=O)O; Mpa = O=C(O)CCS

Experiment [1] can be described thus: Nuclear factor erythroid 2-related factor 2/antioxidant responsive element (Nrf2/ARE) small molecule agonists: qHTS cell viability counter screen in human keratinocytes (AID 1919968; active means well fitted curve in the direction sought with a large enough effect in the repeat runs; an effect the other way counts as inactive or inconclusive; further: nearly all actives have a fitted effect of over 55% in size; further: potency means the concentration at half of the fitted maximal effect). An outline of the steps: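 Viability counter-screen: KeratinoSens reporter cells, DMSO-delivered compounds, 23 h at 37 C, CellTiter-Fluor fluorescence.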
(Quantitative high-throughput screening tests each substance at several concentrations.)

Experiment [2] can be described thus: Nuclear factor erythroid 2-related factor 2/antioxidant responsive element (Nrf2/ARE) small molecule agonists: luciferase reporter gene qHTS assay in human keratinocytes (AID 1919969). Further: nearly all actives have a fitted effect of over 35% in size. Further: potency means the concentration at half of the fitted maximal effect. Background: Reporter assays use an easily measured gene product as a stand-in for the process of interest.
Experiment [3] deals with Gonadotropin-releasing hormone receptor (Homo sapiens) (UniProt P30968). In words: Human gonadotropin-releasing hormone receptor (GnRHR) small molecule agonists, calcium flux assay in GnRHR-HEK293 cells (AID 1920063). Further: nearly all actives have a fitted effect of over 35% in size. An outline of the steps:
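Tox21-format agonist screen using human GnRHR-expressing HEK293 cells and a fluorescent calcium dye; kinetic 3-min fluorescence reading after compound addition, 15-point concentration series run in triplicate.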
A general note: A change in cytosolic calcium serves as a functional read-out for many receptors and channels.

For experiment [4], the target named is KiSS-1 receptor (Homo sapiens) (UniProt Q969F8). In words: Human kisspeptin (KISS1R) small molecule agonists, calcium flux assay in KISS1R-HEK293 cells (AID 1920064; active means well fitted curve in the direction sought with a large enough effect in the repeat runs; an effect the other way counts as inactive or inconclusive). An outline of the steps:
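Intracellular calcium mobilization in KISS1R-HEK293 cells was recorded by fluorescence (Ex/Em 480/540) for 3 min following compound addition to cells pre-loaded 1 h with calcium dye.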

A short description of experiment [5]: G protein-coupled receptor (GPCR) small molecule agonists, calcium flux assay: HEK293 wild type cell line counter screen (AID 1920065). In short, it runs like this:
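In this agonist-mode screen, ATP is the positive control and DMSO the vehicle. Cells grow 18 h before a 1 h dye incubation at 37 C; signal is taken at Ex/Em 480/540 over 3 min.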

Experiment [6] in a line: p53 small molecule agonists, cell-based qHTS assay with human liver microsomes: qHTS cell viability counter screen (AID 1963579). Further: nearly all actives have a fitted effect of over 45% in size. Further: potency means the concentration at half of the fitted maximal effect. In short, it runs like this:
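Luminescent CellTiter-Glo read-out, 30 min at room temperature, gauged cytotoxicity in p53RE-bla cells exposed 16 h at 37 C to DMSO-dissolved compounds with metabolic activation by human liver microsomes and NADPH, each 0.5 mg/mL final.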

A short description of experiment [7]: p53 small molecule agonists, cell-based qHTS assay with rat liver microsomes: qHTS cell viability counter screen (AID 1963580). Further: nearly all actives have a fitted effect of over 45% in size. An outline of the steps: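 HCT-116 p53RE-bla, 4,000 cells/well, 5 h pre-incubation; cpd + rat liver microsomes 0.5 mg/mL + NADPH 0.5 mg/mL (final); 16 h, 37 C; CellTiter-Glo, 30 min RT; luminescence.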
Experiment [8] can be described thus: p53 small molecule agonists, cell-based qHTS assay: qHTS cell viability counter screen (AID 1963581). Further: nearly all actives have a fitted effect of over 45% in size. Further: potency means the concentration at half of the fitted maximal effect. In short, it runs like this: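 Compounds are pinned onto HCT-116 p53RE-bla cells and left 16 h at 37 C. Following the reporter FRET read, ATP is quantified by CellTiter-Glo luminescence after 30 min at room temperature.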
Experiment [9] is described as follows: p53 small molecule agonists, cell-based qHTS assay (AID 1963582; active means well fitted activation curve with a large enough effect in the signal ratio in the repeat runs, not every such curve was filed as active; the % refers to the signal ratio). In short, it runs like this:
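Agonist activity was scored from beta-lactamase FRET fluorescence in p53RE-bla cells treated 16 h at 37 C with compounds in DMSO, substrate incubation being 2 h at room temperature.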

Experiment [10] can be described thus: cAMP Responsive Elements (CRE) small molecule agonists, cell-based qHTS assay (AID 1963590). An outline of the steps: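 FRET-based beta-lactamase readout (LiveBLAzer B/G, 2 h RT) quantified CRE activation in HEK 293T CRE-bla cells after 3 h treatment with DMSO-dissolved compounds.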
Experiment [11] can be described thus: cAMP Responsive Elements (CRE) small molecule antagonists, cell-based qHTS assay (AID 1963591; active means well fitted inhibition curve with a large enough effect in the signal ratio in the repeat runs, not every such curve was filed as active; the % refers to the signal ratio; further: potency means the concentration at half of the fitted maximal effect). In short, it runs like this: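 qHTS in CRE-bla HEK 293T cells: compound in DMSO, then 0.25 uM NKH477 (final), 3 h at 37 °C/5% CO2; beta-lactamase FRET read-out after 2 h substrate incubation.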
Experiment [12] has as its target Beta-2 adrenergic receptor (Homo sapiens) (UniProt P07550). The experiment in a line: Adrenergic beta2 receptor (ADRB2) small molecule antagonists, cell-based qHTS assay (AID 1963592). Further: series mostly up to about 92 µM; nearly all actives have a fitted effect of over 50% in size. In short, it runs like this: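 Cells (CHO, stable ADRB2 overexpression) incubated 18-20hr at 37C; compounds added from DMSO; agonist mix (1nM isoproterenol, 100uM IBMX, 25uM Ro-20-1724) added; 0.5hr RT; d2-cAMP and anti-cAMP-cryptate added; 1hr RT; 665/615 nm read.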

For experiment [13] the target is unchanged. The experiment in a line: Adrenergic beta2 receptor (ADRB2) small molecule agonists, cell-based qHTS assay (AID 1963593).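 Further: CHO cells stably overexpressing human ADRB2.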 An outline of the steps: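 CHO cells stably over-expressing ADRB2 were plated overnight at 37C, then dosed with compounds plus a stimulation mix containing 100uM IBMX and 25uM Ro-20-1724 for 0.5hr at room temperature. cAMP was measured by HTRF competition, 1hr.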

Experiment [14] deals with D(2) dopamine receptor (Homo sapiens) (UniProt P14416). In words: Dopamine D2 receptor (DRD2) small molecule agonists, cell-based qHTS assay (AID 1963594). Further: nearly all actives have a fitted effect of over 35% in size. In short, it runs like this:
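cAMP accumulation in DRD2-HEK293 cells measured by HTRF after 1 h detection; compounds added 10 min before NKH477 (200nM […]) forskolin-analogue stimulation, 30 min at room temperature, with Ro20-1724 present at 0.1 mM final.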

Experiment [15] shares this target. The experiment in a line: Dopamine D2 receptor (DRD2) small molecule antagonists, cell-based qHTS assay (AID 1963595; active means well fitted inhibition curve with a large enough effect in the signal ratio in the repeat runs, with a control signal flat; the % refers to the signal ratio). An outline of the steps: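 HEK293 cells stably expressing DRD2, preincubated with 0.1 mM Ro20-1724 and compounds 10 min, were stimulated with 200 nM NKH477 plus 12 nM quinpirole for 30 min at room temperature; cAMP measured by HTRF (665/620 nm).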

Experiment [16] in a line: p53 small molecule agonists, cell-based qHTS assay with rat liver microsomes (AID 1963578). An outline of the steps:
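Rat liver microsome activation: microsomes 0.5 mg/mL, NADPH 0.5 mg/mL final; p53RE-bla cells, 16 h 37 C; LiveBLAzer readout, 2 h RT dark.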

The target of experiment [17] is 5-hydroxytryptamine receptor 2A (Homo sapiens) (UniProt P28223). In words: 5-hydroxytryptamine receptor 2A (HTR2A) small molecule antagonists, cell-based qHTS assay (AID 1963586). Further: nearly all actives have a fitted effect of over 45% in size. An outline of the steps:
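Antagonist-mode intracellular calcium assay: DOI (4 nM) added after 5 min compound pre-incubation at room temperature to dye-loaded HTR2A-CHO cells. Fluorescence followed for 3 min, sampled every second.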

Experiment [18] has the same target. In words: 5-hydroxytryptamine receptor 2A (HTR2A) small molecule agonists, cell-based qHTS assay (AID 1963587). Further: nearly all actives have a fitted effect of over 30% in size. An outline of the steps: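 Kinetic calcium-flux fluorescence (2 min, 1 sec intervals) after compound addition in agonist mode. HTR2A-CHO cells were cultured 18 h, then dye-loaded 1 h at 37 C.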
In experiment [19] the target is Muscarinic acetylcholine receptor M1 (Homo sapiens) (UniProt P11229). In words: Cholinergic receptor muscarinic 1 (CHRM1) small molecule antagonists, cell-based qHTS assay (AID 1963588). Further: nearly all actives have a fitted effect of over 40% in size. An outline of the steps:
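CHRM1-CHO calcium-flux assay, antagonist mode. Cells were seeded 18 h, dye-loaded 1 h at 37 C and given compound for 5 min at RT, then acetylcholine was added at 50nM. FDSS fluorescence was read 3 min; 15 concentrations, three runs.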

The target is the same in experiment [20]. The experiment in a line: Cholinergic receptor muscarinic 1 (CHRM1) small molecule agonists, cell-based qHTS assay (AID 1963589). Further: nearly all actives have a fitted effect of over 35% in size. In short, it runs like this:
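Stable CHRM1-CHO cells (human receptor) were incubated 18 h, dye-loaded for 1 h at 37 C and exposed to test compounds for agonist activity, with calcium-dependent fluorescence followed kinetically.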

Sequence of Muscarinic acetylcholine receptor M1 (Homo sapiens) (P11229 whole entry, looked up): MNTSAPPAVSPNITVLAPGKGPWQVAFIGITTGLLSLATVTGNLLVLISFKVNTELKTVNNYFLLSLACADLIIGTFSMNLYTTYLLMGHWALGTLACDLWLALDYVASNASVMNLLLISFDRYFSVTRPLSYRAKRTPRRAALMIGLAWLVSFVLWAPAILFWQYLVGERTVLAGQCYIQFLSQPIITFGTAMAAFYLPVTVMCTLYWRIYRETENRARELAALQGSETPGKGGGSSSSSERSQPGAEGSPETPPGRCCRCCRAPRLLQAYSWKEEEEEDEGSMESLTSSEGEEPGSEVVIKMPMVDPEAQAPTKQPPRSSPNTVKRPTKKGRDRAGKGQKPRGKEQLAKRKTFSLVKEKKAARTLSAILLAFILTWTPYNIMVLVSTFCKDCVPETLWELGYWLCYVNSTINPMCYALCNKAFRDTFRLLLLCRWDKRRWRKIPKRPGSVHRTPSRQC
Sequence of D(2) dopamine receptor (Homo sapiens) (P14416 whole entry, looked up): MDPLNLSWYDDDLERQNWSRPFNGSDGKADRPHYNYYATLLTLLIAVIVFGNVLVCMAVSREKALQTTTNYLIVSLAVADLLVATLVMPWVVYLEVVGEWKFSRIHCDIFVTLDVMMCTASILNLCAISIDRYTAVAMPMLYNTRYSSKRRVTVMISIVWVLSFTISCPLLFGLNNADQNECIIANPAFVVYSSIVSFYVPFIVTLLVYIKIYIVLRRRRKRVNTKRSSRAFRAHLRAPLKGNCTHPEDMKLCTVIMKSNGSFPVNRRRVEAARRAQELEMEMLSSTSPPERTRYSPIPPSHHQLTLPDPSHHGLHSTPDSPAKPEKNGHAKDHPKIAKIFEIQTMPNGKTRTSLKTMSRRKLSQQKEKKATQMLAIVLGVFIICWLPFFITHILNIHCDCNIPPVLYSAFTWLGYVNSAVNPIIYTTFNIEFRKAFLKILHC
Sequence of KiSS-1 receptor (Homo sapiens) (Q969F8 whole entry, looked up): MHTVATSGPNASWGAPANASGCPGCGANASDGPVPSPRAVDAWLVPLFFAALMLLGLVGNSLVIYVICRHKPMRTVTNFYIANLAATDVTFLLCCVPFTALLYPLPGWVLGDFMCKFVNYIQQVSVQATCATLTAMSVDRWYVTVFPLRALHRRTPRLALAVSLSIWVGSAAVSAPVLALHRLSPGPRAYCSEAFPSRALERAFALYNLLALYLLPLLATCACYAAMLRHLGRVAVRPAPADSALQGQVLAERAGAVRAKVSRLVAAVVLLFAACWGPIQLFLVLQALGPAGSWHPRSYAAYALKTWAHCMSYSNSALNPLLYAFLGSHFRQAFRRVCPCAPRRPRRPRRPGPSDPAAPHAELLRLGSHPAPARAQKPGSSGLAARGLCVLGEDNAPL
Sequence of Beta-2 adrenergic receptor (Homo sapiens) (P07550 whole entry, looked up): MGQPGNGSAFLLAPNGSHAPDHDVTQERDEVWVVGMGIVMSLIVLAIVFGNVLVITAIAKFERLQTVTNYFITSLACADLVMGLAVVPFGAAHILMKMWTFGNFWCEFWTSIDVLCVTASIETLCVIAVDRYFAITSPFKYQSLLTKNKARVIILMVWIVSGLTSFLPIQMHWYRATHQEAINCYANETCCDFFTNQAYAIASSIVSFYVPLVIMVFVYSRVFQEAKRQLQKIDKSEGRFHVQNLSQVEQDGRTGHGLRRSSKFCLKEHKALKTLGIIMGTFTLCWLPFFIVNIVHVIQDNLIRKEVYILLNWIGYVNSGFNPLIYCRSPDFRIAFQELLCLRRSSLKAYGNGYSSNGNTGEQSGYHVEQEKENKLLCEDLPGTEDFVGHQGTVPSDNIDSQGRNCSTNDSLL
Sequence of Gonadotropin-releasing hormone receptor (Homo sapiens) (P30968 whole entry, looked up): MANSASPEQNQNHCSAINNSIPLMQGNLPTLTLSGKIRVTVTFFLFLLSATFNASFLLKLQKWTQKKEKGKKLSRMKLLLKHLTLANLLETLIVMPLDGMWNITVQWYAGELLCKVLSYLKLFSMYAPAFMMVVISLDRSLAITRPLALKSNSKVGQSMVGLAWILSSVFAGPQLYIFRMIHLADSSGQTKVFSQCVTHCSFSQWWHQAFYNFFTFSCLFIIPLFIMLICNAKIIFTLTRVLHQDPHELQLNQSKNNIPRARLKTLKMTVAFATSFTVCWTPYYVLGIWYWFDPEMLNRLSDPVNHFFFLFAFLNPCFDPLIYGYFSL
Sequence of 5-hydroxytryptamine receptor 2A (Homo sapiens) (P28223 whole entry, looked up): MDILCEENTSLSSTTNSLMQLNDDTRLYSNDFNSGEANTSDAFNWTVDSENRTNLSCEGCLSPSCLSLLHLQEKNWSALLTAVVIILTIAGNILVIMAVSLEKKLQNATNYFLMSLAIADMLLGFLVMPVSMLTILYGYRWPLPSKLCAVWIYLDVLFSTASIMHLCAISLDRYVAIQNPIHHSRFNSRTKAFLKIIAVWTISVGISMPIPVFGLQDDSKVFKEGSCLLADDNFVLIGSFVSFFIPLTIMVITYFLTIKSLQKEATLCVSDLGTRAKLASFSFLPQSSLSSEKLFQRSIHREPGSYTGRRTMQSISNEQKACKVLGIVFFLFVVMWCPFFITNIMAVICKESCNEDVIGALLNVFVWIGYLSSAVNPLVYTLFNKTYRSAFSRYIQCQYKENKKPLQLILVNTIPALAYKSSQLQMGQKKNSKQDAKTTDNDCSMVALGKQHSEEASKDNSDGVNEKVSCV

As to `NC(=O)[C@@H]1CSSCCC(=O)N[C@@H](CCCCN=C(N)N)C(=O)NCC(=O)N[C@@H](CC(=O)O)C(=O)N[C@@H](Cc2c[nH]c3ccccc23)C(=O)N2CCC[C@H]2C(=O)N1` ([Mpa][hArg]GDWPC-NH2; disulfide 1-7), the Potency result in experiment [1], in experiment [2], in [3], in experiment [4], in experiment [5] and in experiment [6] was “inactive” each time. The Potency entry in experiment [7], in [8], in experiment [9], in experiment [10], in experiment [11] and in experiment [12] was “inactive” each time. Besides, the Potency entry in experiment [13], in [14] and in [15] was “inactive” in each case.

As to `CC(C)c1ccccc1N`, the Potency entry in [1], in [2], in experiment [3], in experiment [4], in experiment [5] and in experiment [16] was “inactive” each time. In addition, the Potency entry in [6], in experiment [7], in experiment [8], in [9], in [17] and in experiment [18] was “inactive” in each case. For the same compound, the Potency result in experiment [19], in experiment [20], in experiment [10], in experiment [11], in experiment [12] and in [13] was “inactive” throughout. For the same compound, the Potency entry in [14] was “inactive”.

`COC(=O)c1ccc(C(=O)O)cc1`: the Potency entry in experiment [1], in [2], in [3], in [4], in experiment [5] and in experiment [6] was “inactive” throughout. In addition, the Potency entry in [9], in [18], in experiment [19], in [20], in experiment [10] and in experiment [11] was “inactive” in each case. Moreover, the Potency entry in experiment [12] and in experiment [14] was “inactive” each time.

For the compound `C[C@]12CC[C@H]3C(=CCc4cc(O)ccc43)[C@@H]1CCC2=O`, the Potency entry in experiment [1], in experiment [2], in experiment [3], in experiment [4], in experiment [5] and in [6] was “inactive” in each case. In addition, the Potency entry in experiment [7], in experiment [8], in experiment [9], in experiment [17], in experiment [18] and in experiment [19] was “inactive” in each case. Besides, the Potency result in experiment [20], in experiment [10], in experiment [12], in [13], in experiment [14] and in experiment [15] was “inactive” in each case.

Consider `COc1ccc2c(c1)c(CC(=O)OC/C=C(\C)CC/C=C(\C)CCC=C(C)C)c(C)n2C(=O)c1ccc(Cl)cc1`, for which the Potency result in experiment [1], in [2], in experiment [3], in experiment [4], in [5] and in [16] was “inactive” in each case. Moreover, the Potency result in experiment [6], in experiment [7], in [8], in [9], in experiment [17] and in experiment [18] was “inactive” throughout. For the same compound, the Potency entry in experiment [19], in experiment [20], in experiment [10], in [11], in experiment [12] and in experiment [13] was “inactive” each time. Besides, the Potency entry in experiment [14] and in [15] was “inactive” throughout.

For the compound `CCCc1ccccc1O`, the Potency result in [1], in [2], in experiment [3], in experiment [4], in experiment [5] and in experiment [6] was “inactive” each time. For the same compound, the Potency result in [7], in experiment [8], in experiment [9], in experiment [17], in experiment [18] and in [19] was “inactive” each time. The Potency entry in experiment [20], in experiment [10], in experiment [11], in experiment [12], in [13] and in experiment [15] was “inactive” each time.

For `CC(C)C[C@H](NC(=O)[C@H](Cc1ccccc1)NC(=O)c1cnccn1)B(O)O`, the Potency in experiment [1] is 596 nM (active); in [2], 42.2 nM (active); in [6] it was 890 nM (active); in [8], 707 nM (active); in experiment [11], 944 nM (active). The Potency entry in experiment [3], in [4], in [5], in [17], in experiment [18] and in experiment [19] was “inactive” throughout. Further, the Potency result in experiment [20], in [10], in experiment [12], in experiment [14] and in [15] was “inactive” throughout.

In the case of `O=C(O)CCCl`, the Potency entry in experiment [1], in experiment [2], in experiment [3], in experiment [4], in experiment [5] and in [6] was “inactive” in each case. Moreover, the Potency entry in [7], in experiment [8], in experiment [9], in experiment [17], in [19] and in [20] was “inactive” each time. Also, the Potency result in experiment [10], in experiment [13], in experiment [14] and in [15] was “inactive” throughout.
